HT1080 IDH1KD tx: HT-1080 IDH1 knockdown cell toxicity (counter line). 2% of 360,000 active. Potency, µM (doses to about 46.1 µM), actives largely listed as cytotoxic. HT-1080 IDH1 knockdown viability, ATP luminescence, 48 h
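% activity derives from luminescence (CellTiter-Glo), normalised to DMSO and no-cell wells. HT-1080-IDH1KD cells, 750/well, had 48 h compound exposure at 37 °C.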
DT40 TDP1 CPT: DT40-hTDP1 cell growth loss with CPT; Potency, µM (top dose mostly 46.2 µM), usual class: inhibitors; AID 686979; 12% of 420,000 active; chicken DT40 Tdp1-/-;hTDP1 cells + 20 nM CPT, ATP luminescence, 48 h; note: nearly all actives have a fitted effect of over 55% in size
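Cell growth measured by CellTiter-Glo luminescence after a minimum 48 h, 37 C compound exposure with 20 nM CPT in Tdp1-knockout DT40 cells stably expressing hTDP1, seeded 400/well; qHTS titration format.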
HT1080-NT tox: kills 2HG-producing HT-1080-NT fibrosarcoma cells | HT-1080-NT fibrosarcoma viability, CellTiter-Glo ATP luminescence, 48 h | Potency, µM (top dose mostly 46.1 µM), hits mostly cytotoxic | 1.6% of 360,000 active | AID 686970;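 note: NT is the 2HG producing partner of a matched IDH1 knockdown line; nearly all actives have a fitted effect of over 55% in size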
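HT-1080-NT; 750 cells/well; 5% FBS RPMI; 48 h compound, 37 degrees C; CellTiter-Glo luminescence; curve fitting and curve-class assignment.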
KB-V1 cytotox: kills drug-selected multidrug resistant KB-V1 cells | KB-V1 MDR cells viability, CellTiter-Glo, 72 h | Potency, µM (top dose mostly 46.1 µM), hits mostly cytotoxic | 3.4% of 400,000 active | AID 1347076; note: nearly all actives have a fitted effect of over 60% in size
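Readout: CellTiter-Glo luminescence, 10 min after addition. Cells: KB-V1 MDR subline, 72 h at 37 degrees C with compound. Analysis: corrected, normalized data fitted to concentration-effect curves.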
KB-3-1 tox: kills parental KB-3-1 adenocarcinoma cells. KB-3-1 viability, CellTiter-Glo ATP luminescence, 72 h. Potency, µM (top dose mostly 46.1 µM), usual class: cytotoxic. 1.4% of 400,000 active. AID 1347075; note: nearly all actives have a fitted effect of over 60% in size
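Here the drug-naive KB-3-1 line serves as comparator for MDR sub-line selectivity; cells received compound titrations, 72 h at 37 °C, then CellTiter-Glo readout.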
TDP1 cell noCPT: qHTS for Inhibitors of human tyrosyl-DNA phosphodiesterase 1 (TDP1): qHTS in cells in absence of CPT; DT40 Tdp1-/- hTDP1 cells, no CPT, ATP luminescence, 48 h; Potency, µM (doses to about 46.2 µM), hits mostly inhibitors; 15% of 420,000 active; AID 686978, 2013; note: nearly all actives have a fitted effect of over 55% in size
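DT40 Tdp1-/-;hTDP1 cells, no CPT (DMSO vehicle only), 400 cells/well; compounds pin-transferred; ≥48 hr, 37 °C; CellTiter-Glo 30 min RT dark, luminescence read.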
A number is an active result; n = inactive; u = inconclusive; x = no result given; [ ] = remark or other dose. Sampled rows, rich in hits. Any-hit rate of the full collection: about 19%. Calls come from the whole dose curve; as a rule, active = well fitted curve in the direction sought with a large enough effect; inconclusive = small, poorly fitted or top-dose-only effect, or another doubt; inactive = no such curve, though single readings can be large; an effect the other way counts as inactive or inconclusive.

SMILES	HT1080 IDH1KD tx	DT40 TDP1 CPT	HT1080-NT tox	KB-V1 cytotox	KB-3-1 tox	TDP1 cell noCPT
Cc1nc2ccccc2nc1OCC(=O)Nc1ccc2ccccc2c1	n	n	n	u	n	u
COC(=O)c1ccccc1NC(=O)CN1C(=O)COc2ccc(Cl)cc21	x	n	x	u	n	u
CCCNc1nc2ccccc2c(=O)[nH]1	n	12µM	n	n	n	21µM
CNC(=O)c1c[nH]c2ccc(S(=O)(=O)Nc3cccc(SC)c3)cc2c1=O	u	n	u	u	u	n
COC(=O)c1ccc(NC(=O)C23CC4CC(C2)CC(n2cncn2)(C4)C3)cc1	n	n	n	n	n	n
CCOC(=O)Cc1csc(NC(=S)NC(=O)CC(C)C)n1	n	n	n	n	n	n
CCc1ccccc1Nc1nn2c(=O)c3ccc(C(=O)NCc4ccccc4Cl)cc3nc2s1	x	u	x	n	u	9.2µM
CCc1cccc(NC(=O)Cn2c(=O)n(Cc3ccccc3)c(=O)c3c2c2cc(OC)ccc2n3C)c1	x	u	x	n	n	u
COc1ccccc1Nc1nc(N)nc(CSc2nnc(C)s2)n1	n	n	n	n	n	n
COc1ccc(N2CCN(C(=O)c3ccc(S(=O)(=O)N4CCOCC4)cc3)CC2)cc1	n	u	n	16.4µM	n	u
COc1ccc(Br)cc1CNC(=O)CSc1n[nH]c(-c2ccccc2)n1	x	13µM	x	n	u	20.6µM
CC(C)(C)C(=O)c1c(N)[nH]c(C(=O)c2ccccc2)c1-c1ccc(Br)cc1	n	20.6µM	n	n	n	23.1µM
O=[N+]([O-])c1ccc(/C=N/Nc2nc(-c3ccccc3)c3cc(Br)ccc3n2)o1	n	16.4µM	n	n	n	20.6µM
CN(C)c1ccc(/C=C/c2ccnc3c(-c4ccccc4)cccc23)cc1	x	11µM	x	u	n	u
Nc1ccc(C(=O)c2cccs2)cc1[N+](=O)[O-]	n	n	n	n	n	n
O=C(Nc1ccc(F)c(F)c1)c1ccc(F)c(S(=O)(=O)N2CCC3(CC2)OCCO3)c1	u	16µM	u	u	u	13µM
Cc1cc(C(=O)N2CCC2(C)C(=O)NS(=O)(=O)c2cccc(Cl)c2)nn1C (centres undefined)	n	n	n	n	n	u
COc1ccc(CCNC(=O)C(=O)NCC2OCCN2S(=O)(=O)c2ccc3c(c2)OCCO3)cc1 (centres undefined)	n	20.6µM	n	x	x	16.4µM
Cc1ccc(S(=O)(=O)N2C[C@@H]3CCCC[C@@H]3[C@@H](C)[C@H]2CC(=O)c2ccccc2)cc1	n	14.6µM	n	n	n	13µM
Cc1ccccc1-n1c(/C=C/c2c(C)n(C)c3ccccc23)nc2ccccc2c1=O	x	6.51µM	x	x	x	8.2µM
O=C(Cc1ccc2c(c1)OCCO2)N1CCN(S(=O)(=O)c2cccs2)CC1	n	n	n	u	n	n
Cn1nc(C(=O)N2CCN(c3ccc(Cl)cc3)CC2)c2c1-c1ccccc1S(=O)(=O)C2	n	16.4µM	n	n	u	u
Cc1ccccc1Nc1sc(C(=O)c2ccc(F)cc2)c(N)c1C(=O)NCCc1ccccc1	x	u	x	u	n	18µM
CCc1ccc(NC(=O)CSc2nnc(-c3ccccc3)n2C)cc1	x	16µM	x	n	u	n
Cc1ccc(S(=O)(=O)N2CCN(C(=O)N3CCCCC3)CC2)c(C)c1	n	u	n	n	n	u
SMILES	HT1080 IDH1KD tx	DT40 TDP1 CPT	HT1080-NT tox	KB-V1 cytotox	KB-3-1 tox	TDP1 cell noCPT
COC(=O)/C(=N/Nc1ccc(C)cc1)N1CCCc2ccccc21	n	11.6µM	n	u	n	u
CSc1nc(NC(C)(C)C)nc(N2CCOCC2)n1	n	u	n	n	n	u
Cc1cccc(NC2=NC(C)(C)N=C(N)N2)c1	0.16µM	0.46µM	0.33µM	n	1.6µM	0.16µM
O=C(NCC(=O)N1CCN(S(=O)(=O)c2ccc3c(c2)OCCO3)CC1)c1ccccc1F	n	n	n	n	n	n
COc1cc(-c2nccc3cc4c(cc23)OCO4)cc(OC)c1OC	4.6µM	5.8µM	u	5.2µM	4.1µM	4.6µM
CC(=O)N1CCN(c2csc3ccc(Br)cc3c2=O)CC1	x	n	x	u	n	u
O=S(=O)(NCC(c1ccco1)N1CCN(c2ccc(F)cc2)CC1)c1cc(F)ccc1F (centres undefined)	x	18.4µM	x	x	x	16.4µM
O=C(Nc1cccc(F)c1)N1CC2(CCN(C(=O)c3cccc(F)c3)CC2)C1	x	n	x	x	x	n
CCc1cc2c(=O)c(-c3cnn(-c4ccccc4)c3)c(C)oc2cc1OCC(=O)Nc1cccc(C)c1	n	3.26µM	n	u	u	5.17µM
COc1ccc(CN2CCCC(C(=O)c3ccc4c(c3)OCO4)C2)c(F)c1 (centres undefined)	n	n	n	n	n	u
CN(NS(=O)(=O)c1ccc(Br)cc1)c1nc(C(F)(F)F)nc2ccccc12	18µM	23µM	u	u	u	u
Cc1ccc(Cl)cc1N1CCN(C(=O)COc2cc(=O)n(C)c3ccccc23)CC1	x	u	x	n	n	23µM
C1=C/C(=C2/C=Cc3ccccc32)c2ccccc2N1	x	u	x	2.31µM	4.61µM	n
CN(Cc1cnn(C)c1)C(=O)C1CCC(=O)N(Cc2ccc(Cl)cc2)C1 (centres undefined)	n	n	n	n	n	n
C=C(Br)COC(c1ccco1)[C@H](Cc1ccccc1)NC(=O)OC(C)(C)C (some centres undefined)	x	u	x	u	u	11.2µM
COc1ccc2cc(CN(CCCN3CCOCC3)Cc3nnnn3C3CCCCC3)c(=O)[nH]c2c1	n	n	n	n	n	n
COc1cccc(NC(=O)c2ccc(C(=O)c3ccccc3)o2)c1	n	u	n	n	n	18µM
Cc1ncc2c(c1CNC(=O)CN1CCCCC1)CCN(C(=O)c1ccc(F)cc1Cl)C2	x	n[9.04 µM]	x	x	x	n
COc1ccccc1CNC(=O)CCCCn1c(=O)c2ccccc2n(CC(=O)Nc2cccc(Cl)c2)c1=O	x	23.1µM	x	u	n	9.2µM
COc1ccc(-c2nc3ccccc3o2)cc1NC(=O)c1cc(Br)ccc1OC	x	n	x	n	n	n
Cc1cccc(NC(=O)C2CCN(c3ncnc4c3nc3n4CCCCC3)CC2)n1	n	u	n	u	n	n
O=C(NC(=S)NC1CCCc2ccccc21)c1ccc(F)cc1 (centres undefined)	u	u	n	u	u	u
CCOc1ccc2nc(N3CCCC(C(=O)Nc4cccc(Cl)c4C)C3)sc2c1 (centres undefined)	x	u	x	n	n	u
N#C/C(C(=O)NCc1ccccc1)=C1/SC(Cc2ccc(Cl)cc2)C(=O)N1c1ccccc1 (centres undefined)	n	n	n	n	n	n
O=C1Nc2cccnc2N(C(=O)CCl)c2ccccc21	16µM	3.3µM	u	16µM	21µM	2.6µM
